Consider 19 compounds from PubChem BioAssay (NCI).

“And” between values parts separate entries of the source, which are not always exact repeats. Equal values may be shown once. The panel holds about 79,000 compounds, 15% with a hit somewhere; the sample as a whole holds those more often. Some compounds were tested as several samples or in several runs, with calls that do not always agree. The source made the active and inactive calls. Rule as the data show it: active = growth inhibition above about 70%; inactive = the rest.

The nature of experiment [1]: NCI Yeast Anticancer Drug Screen. Data for the rad50 strain (AID 155).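 Also: 0% = growth of vehicle-only cultures of the same strain.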 The settings on record: S. cerevisiae rad50 strain growth inhibition; at 50.0 µM; stronger effect = higher value. Summed up: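 Cells are treated with compound, grown, and their growth is then scored against vehicle-only cultures of the same repair-deficient yeast strain.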
Experiment [2] can be described thus: NCI Yeast Anticancer Drug Screen. Data for the mec2-1 strain (AID 157). The settings on record: S. cerevisiae mec2-1 strain, at 50.0 µM, stronger effect = higher value. Summed up: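 Mutant yeast (mec2-1) grown with compound; growth inhibition relative to vehicle control reported.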
Experiment [3] is described as follows: NCI Yeast Anticancer Drug Screen. Data for the sgs1 mgt1 strain (AID 161).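 Also: 0% = growth of cultures given vehicle only.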 The conditions noted are these: S. cerevisiae sgs1 mgt1 strain, at 50.0 µM, stronger effect = higher value. The method, boiled down:
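This yeast growth screen uses a strain with defined DNA-repair lesions; compound-treated growth is compared with vehicle-treated growth.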

Experiment [4] is described as follows: NCI Yeast Anticancer Drug Screen. Data for the cln2 rad14 strain (AID 165).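 Also: 0% = growth equal to vehicle treated cultures.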 The settings on record: S. cerevisiae cln2 rad14 strain, at 50.0 µM, stronger effect = higher value. Summed up: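 Readout is yeast growth inhibition versus vehicle-treated controls, using a strain with cln2 and rad14 alterations exposed to compound.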
A short description of experiment [5]: NCI Yeast Anticancer Drug Screen. Data for the bub3 strain (AID 167). The settings on record: S. cerevisiae bub3 mutant strain, at 50.0 µM, stronger effect = higher value. Summed up:
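Part of a panel of yeast mutants defective in DNA damage repair or cell cycle regulation. Each strain is grown with compound, and inhibition is calculated relative to solvent-treated cultures.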

A short description of experiment [6]: NCI Yeast Anticancer Drug Screen. Data for the mlh1 rad18 strain (AID 175). The settings on record: S. cerevisiae mlh1 rad18 strain growth inhibition; at 50.0 µM; stronger effect = higher value. Summed up:
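Genetically defined yeast (DNA repair-deficient) exposed to compounds; growth inhibition determined relative to vehicle.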

With `CCCCCCC(=O)O[C@H]1CC[C@H]2[C@@H]3CCC4C/C(=N/NC(=O)c5cccc6c(=O)c7ccccc7[nH]c56)C=C(C)[C@]4(C)[C@H]3CC[C@]12C` (some centres undefined), the growth inhibition in experiment [1] is 3.1% (inactive); in experiment [2], -0.85% (inactive); in experiment [3] it was 16.6% (inactive); in experiment [4], 24.7% (inactive); in experiment [5] it was 8.45% (inactive); in experiment [6] it was -55.3% (inactive).
Turning to `C[N+]1(CCCl)CCc2cc([N+](=O)[O-])ccc2C1` (centres undefined), the growth inhibition in experiment [1] was -25.1% (inactive); in experiment [2], -84.7% (inactive); in experiment [3] it was -24.9% (inactive); in experiment [4], -16.1% (inactive); in experiment [5] it was -12.6% (inactive); in experiment [6], -9.8% (inactive).
Regarding `NCCN.O=N[O-].O=N[O-].O=N[O-].O=N[O-].[Co+3].[K+]`, the growth inhibition in experiment [1] is -1.1% (inactive); in experiment [2], 4.05% (inactive); in experiment [3], 14.4% (inactive); in experiment [4], 12.3% (inactive); in experiment [5], 3.6% (inactive); in experiment [6], 2.1% (inactive).
In the case of `CCC1(O)CC(O)c2c(O)c3c(c(O)c2C1C(=O)OC)C(=O)c1cccc(O)c1C3=O` (centres undefined), the growth inhibition was 20.8% (inactive) in experiment [1]; 39.8% (inactive) in experiment [2]; 28.2% (inactive) in experiment [3]; 21.8% (inactive) in experiment [4]; 14.5% (inactive) in experiment [5]; 36.8% (inactive) in experiment [6].
Regarding `CCOC(=O)CC(=Nc1cc(C)on1)N(CC)CC`, the growth inhibition in experiment [1] was 0.95% (inactive); in experiment [2], -19.2% (inactive); in experiment [3] it was 6.3% (inactive); in experiment [4], 9.95% (inactive); in experiment [5], -9.75% (inactive); in experiment [6], -17.1% (inactive).
Regarding `COC(=O)c1cccc(S(=O)(=O)F)c1`, the growth inhibition was -9.85% (inactive) in experiment [1]; -5.05% (inactive) in experiment [2]; -15.7% (inactive) in experiment [3]; -13.4% (inactive) in experiment [4]; 20.1% (inactive) in experiment [5]; -28.4% (inactive) in experiment [6].
Regarding `O=C(O)C1C2C=Cc3ccccc3C21` (centres undefined), the growth inhibition in experiment [1] is 4.5% (inactive); in experiment [2], 2.9% (inactive); in experiment [3], -11.3% (inactive); in experiment [4], -26.6% (inactive); in experiment [5], -6.2% (inactive); in experiment [6] it was 6.45% (inactive).
For `COc1cc2c(cc1OC)C13CCN4CC5=CCOC(CC(=O)O)C(C5CC41)C3N2` (centres undefined), the growth inhibition in experiment [1] was 14.2% (inactive) and -40.6% (inactive); in experiment [2] it was 26.1% (inactive) and -27.1% (inactive); in experiment [3], 47.1% (inactive) and -32.6% (inactive); in experiment [4] it was 91.8% (active) and 10.6% (inactive); in experiment [5], -18.6% (inactive) and -38.2% (inactive); in experiment [6], 3.35% (inactive) and -34.1% (inactive).
With `CN(C)C(=O)C(Cl)Cl`, the growth inhibition in experiment [1] is -0.75% (inactive); in experiment [2], 7.3% (inactive); in experiment [3] it was -4% (inactive); in experiment [4] it was -7.25% (inactive); in experiment [5], 12.8% (inactive); in experiment [6], 2.25% (inactive).
Turning to `CS(=O)(=O)Cl`, the growth inhibition in experiment [1] is 7.65% (inactive); in experiment [2], -26.9% (inactive); in experiment [3] it was 16.4% (inactive); in experiment [4], 13.1% (inactive); in experiment [5] it was -4.85% (inactive); in experiment [6] it was 0% (inactive).
As for `CC(=O)OC1=CCC2(C)C(CCC3C4CCC(OC(C)=O)C4(C)CCC32)C1=O` (centres undefined), the growth inhibition in experiment [1] was 87.5% (active); in experiment [2] it was 79.4% (active); in experiment [3] it was 87.5% (active); in experiment [4], 72.3% (active); in experiment [5] it was 73.5% (active); in experiment [6], 85.3% (active).
Consider `COc1cc2c(cc1O)CC1CC(=O)CCN1C2` (centres undefined), for which the growth inhibition in experiment [1] is -3.4% (inactive); in experiment [2] it was 4.5% (inactive); in experiment [3], -12.1% (inactive); in experiment [4], -6.85% (inactive); in experiment [5], -10.8% (inactive); in experiment [6] it was -0.75% (inactive).
In the case of `O=C1NC2(CCCCC2)C(=O)N1CCCCN(CCCl)CCCl`, the growth inhibition in experiment [1] is 1% (inactive); in experiment [2], 9.8% (inactive); in experiment [3], 9.2% (inactive); in experiment [4] it was 5.2% (inactive); in experiment [5], 21.4% (inactive); in experiment [6] it was -5.85% (inactive).
Turning to `C1CN1Sc1nc(SN2CC2)nc(SN2CC2)n1`, the growth inhibition was -1.35% (inactive) in experiment [1]; -5.55% (inactive) in experiment [2]; 19.7% (inactive) in experiment [3]; -73% (inactive) in experiment [4]; 11.8% (inactive) in experiment [5]; 27.3% (inactive) in experiment [6].
Regarding `NCCN.O=C([O-])C(=O)[O-].O=C([O-])C(=O)[O-].[Co+3].[K+]`, the growth inhibition in experiment [1] was 0.2% (inactive); in experiment [2] it was -8.5% (inactive); in experiment [3] it was 10.2% (inactive); in experiment [4], 16.8% (inactive); in experiment [5] it was 5.1% (inactive); in experiment [6], -2.4% (inactive).
In the case of `CCOC(OCC)c1ccc(N(C)C)cc1.[C-]#[O+].[C-]#[O+].[C-]#[O+].[Cr]`, the growth inhibition in experiment [1] is -8.25% (inactive); in experiment [2], -30.2% (inactive); in experiment [3], 37.8% (inactive); in experiment [4] it was -4.5% (inactive); in experiment [5], -8.3% (inactive); in experiment [6] it was 4.6% (inactive).
Turning to `O=C(CP(=O)(O)O)NC(CC(=O)OCc1ccccc1)C(=O)OCc1ccccc1` (centres undefined), the growth inhibition in experiment [1] is 12.8% (inactive) and 33% (inactive); in experiment [2], 7.65% (inactive) and -0.7% (inactive); in experiment [3] it was 16.9% (inactive) and 20.3% (inactive); in experiment [4] it was 14.9% (inactive) and 12.6% (inactive); in experiment [5], 2.05% (inactive) and 1.2% (inactive); in experiment [6], -3.4% (inactive) and 3.45% (inactive).
`COP(=O)(OC)OC1C(=O)NC(=O)NC1=O`: the growth inhibition in experiment [1] was 12.3% (inactive); in experiment [2] it was 0.25% (inactive); in experiment [3], -4.15% (inactive); in experiment [4] it was 14.2% (inactive); in experiment [5], 7.2% (inactive); in experiment [6], 17.9% (inactive).
On to `O=P(O)(O)CCCCP(=O)(O)O.[Zn+2]`, for which the growth inhibition was -3.05% (inactive) in experiment [1]; -2.45% (inactive) in experiment [2]; 1.6% (inactive) in experiment [3]; -5.1% (inactive) in experiment [4]; 3.75% (inactive) in experiment [5]; 7.05% (inactive) in experiment [6].
